Results on 39 compounds are retold here after PubChem BioAssay.

Structures are written as SMILES.

The target in the test is PEG-3 (UniProt Q6IN02). Briefly: inhibition of PEG-3 promoter-driven reporter – cell-based, HeLa, luciferase, CREF/GAPDH counter-screen panel, dose response (AID 624167). As to conditions: CREF/GAPDH counter-screens; HeLa PEG-Prom luciferase reporter, overnight, run 1, dose range 1, at 100 µM (top of the series) unless noted. (Counterscreens check selectivity or assay interference.)
PEG-3, sequence (Q6IN02 whole entry, looked up): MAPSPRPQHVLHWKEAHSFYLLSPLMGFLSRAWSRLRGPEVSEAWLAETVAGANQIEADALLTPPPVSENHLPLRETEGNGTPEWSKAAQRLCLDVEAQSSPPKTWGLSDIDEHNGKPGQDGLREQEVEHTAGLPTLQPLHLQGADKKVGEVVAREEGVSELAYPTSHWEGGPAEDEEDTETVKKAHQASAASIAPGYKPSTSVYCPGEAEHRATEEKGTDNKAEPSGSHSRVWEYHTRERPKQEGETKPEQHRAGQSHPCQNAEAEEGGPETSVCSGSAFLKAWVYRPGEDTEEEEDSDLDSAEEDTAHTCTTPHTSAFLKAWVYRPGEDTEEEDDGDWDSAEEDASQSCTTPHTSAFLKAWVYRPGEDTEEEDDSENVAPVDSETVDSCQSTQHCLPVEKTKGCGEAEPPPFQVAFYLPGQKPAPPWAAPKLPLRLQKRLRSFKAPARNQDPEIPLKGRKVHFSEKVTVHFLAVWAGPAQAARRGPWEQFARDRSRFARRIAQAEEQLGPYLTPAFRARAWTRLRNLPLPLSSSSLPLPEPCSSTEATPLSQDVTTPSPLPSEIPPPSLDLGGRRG
Regarding `CC(=O)c1cccc(-c2csc3ncnc(Sc4nnnn4C)c23)c1`, the inhibition (in general, the drop in the measured response relative to a control, in per cent) came to 99.4%.

`CCN1C/C(=C/c2ccc(N3CCOCC3)cc2)C(=O)/C(=C/c2ccc(N3CCOCC3)cc2)C1`: the inhibition is 94.6%.

For the compound `Cc1nn(-c2ccccc2)c2c1C(c1ccc([N+](=O)[O-])cc1)N1C(=N2)C(=O)Nc2ccccc21` (centres undefined), the inhibition came out at 10.2%.

As for `O=C(O)CN1C(=O)/C(=C\c2ccccc2OCc2ccc(Cl)cc2Cl)SC1=S`, the inhibition was determined as 102%.

`CN(C)S(=O)(=O)c1cccc(NC(=O)CSc2nc3c(cc2C#N)C(=O)CC(C)(C)C3)c1`: the inhibition was 63.2%.

For the compound `CCCOc1ccc(NC(=O)CC2C(=O)N(CC)C(=S)N2CCCN2CCN(Cc3ccccc3)CC2)cc1` (centres undefined), the inhibition came to 98.9%.

For the compound `CCN(CC)CCCCNc1ncc2cc(-c3cc(OC)cc(OC)c3)c(NC(=O)NC(C)(C)C)nc2n1`, the inhibition amounted to 97.1%.

Consider `CC1=C(CC[C@@H](C)CO)OC2CC3C4CCC5CC(O)CCC5(C)C4CC(=O)C3(C)C12` (some centres undefined), for which the inhibition was 88.8%.

On to `CCc1ccc(OCCNc2cc(N3CCNC(C)C3)ccc2[N+](=O)[O-])cc1` (centres undefined), for which the inhibition is 99.6%.

For the compound `CC(C)CC(N)c1csc(NC(=O)Nc2ccccc2C(C)C)n1` (centres undefined), the inhibition came out at 99%.

On to `O=C1CCC2S/C(=C/Nc3ccc(C(F)(F)F)cc3)C(=O)N12` (centres undefined), for which the inhibition is 87.1%.

Consider `CCN1CCCC1CN(Cc1cc2ccc(C)cc2[nH]c1=O)C(=S)Nc1ccc(OC)cc1` (centres undefined), for which the inhibition was found to be 102%.

Turning to `COc1cccc(NC(=O)Nc2cccc(C(=O)O)c2)c1`, the inhibition was found to be 87%.

As for `CCCn1c(=N)n(CC(=O)c2ccc(Cl)cc2)c2ccccc21`, the inhibition came out at 101%.

As to `Cc1c(C(=O)N2CCN(c3ccc(F)cc3)CC2)sc2ncnc(N3CCN(c4ccccn4)CC3)c12`, the inhibition came out at 67.2%.

For the compound `CC1CCCCN1CCNC(=O)c1ccc2c(=O)n(Cc3ccc(Cl)cc3)c(=S)[nH]c2c1` (centres undefined), the inhibition amounted to 101%.

As to `CCc1nc(Nc2ccc(N3CCN(C(C)=O)CC3)cc2)c2oc3ccccc3c2n1`, the inhibition is 101%.

As for `c1cncc(-c2nc(NCC3COc4ccccc4O3)c3ccccc3n2)c1` (centres undefined), the inhibition was 101%.

Regarding `N=c1c2c(-c3ccccc3)c(-c3ccccc3)n(Cc3ccccc3)c2ncn1CCO`, the inhibition worked out at 96.4%.

Turning to `Oc1cccc(C(Nc2nccs2)c2ccc3cccnc3c2O)c1` (centres undefined), the inhibition is 97.4%.

Take `CC(=O)c1cccc(NC(=O)c2cccc3c(-c4cccnc4)coc23)c1`: the inhibition is 36.4%.

Turning to `COc1ccc(NC(=O)N(C)[C@H]2C[C@H]3c4[nH]c5ccc(-c6cccc(C)c6)cc5c4CCN3C[C@H]2[C@H](C)O)cc1`, the inhibition turned out to be 98.4%.

In the case of `CCOC(=O)/C(=C\c1ccccc1)C(=O)CCN1CCOCC1`, the inhibition was determined as 102%.

Take `CCOC(=O)C1CCN(c2cc3c(cc2NC(=O)c2ccccc2OCC)n(C)c(=O)n3C)CC1`: the inhibition is 101%.

As to `CCCCCCCNC(=O)C1(CC2CC(c3ccccc3)=NO2)CCNCC1` (centres undefined), the inhibition stood at 97.9%.

`Cc1nn(-c2ccccc2Cl)c(Cl)c1/C=N/Nc1nc2ccccc2s1`: the inhibition came to 57.6%.

On to `COCCn1c(C)cc(C(=O)CSc2nnc3ccccn23)c1C`, for which the inhibition worked out at 98.8%.

Turning to `Cc1ccc(-c2cc(C(=O)Nc3nccs3)c3ccccc3n2)c(C)c1`, the inhibition is 34%.

Take `CC1=NN(c2cccc(C(=O)O)c2)C(=O)/C1=C\C=C/c1ccccc1`: the inhibition was found to be 86.8%.

As for `CN(C)CCNc1ccc(CO)c2oc3ccc(O)cc3c(=O)c12`, the inhibition turned out to be 99.1%.

`C[C@@H]1[C@H]2[C@@H]3CC[C@@H](C3)[C@H]2CN[C@H]1c1cn(Cc2ccccc2)c2ccccc12`: the inhibition came to 99.2%.

For the compound `Cc1ccc(NS(=O)(=O)c2cc3c4c(cccc4c2)C(=O)NC3=O)cc1C`, the inhibition worked out at 71.4%.

Take `CN(C)CCNc1ncnc2c1sc1nc(N3CCOCC3)c3c(c12)CC(C)(C)SC3`: the inhibition is 98%.

In the case of `O=S(=O)(CC(CN1CCCCC1)N1CCCCC1)c1ccccc1` (centres undefined), the inhibition came to 102%.

Regarding `O=S(=O)(N[C@H]1C[C@@H](NS(=O)(=O)OCC(Cl)(Cl)Cl)C2CCCCC21)OCC(Cl)(Cl)Cl` (some centres undefined), the inhibition was determined as 99.2%.

`CCOc1cc(/C=N/Nc2nc(-c3cccc(S(=O)(=O)N4CCCC4)c3)cs2)ccc1O`: the inhibition was determined as 77.8%.

With `COc1ccc(CCNC(=O)c2cc3c(=O)n4ccccc4nc3n(C3CCCCC3)c2=N)cc1`, the inhibition came out at 102%.

For `CC1=CC(C)[C@H](/C=N/n2c(=O)[nH]c3c([nH]c4ccc(Br)cc43)c2=O)C(C)C1` (some centres undefined), the inhibition was 12.7%.

As to `CN(C)CCNc1ncnc2c1ncn2[C@H]1CN(Cc2ccc(-c3ccccc3)cc2)C[C@@H](CO)O1`, the inhibition came out at 100%.
